The values below come from PubChem BioAssay.

In experiment [1] the target is Albumin (Bos taurus) (UniProt P02769). As to the kind of experiment: bovine serum albumin binders on microarray, profiling panel, artefact control for SMM control protein annotation, biochemical, small-molecule microarray, Alexa647 label, 635/667 nm fluorescence (AID 1118).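 Also: score merges 667 nm emission intensity and signal-to-noise per printed compound spot.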 Particulars: BSA-A647 binding, fluorescence 635 nm, higher = more signal.
Albumin (Bos taurus), sequence (P02769 whole entry, looked up): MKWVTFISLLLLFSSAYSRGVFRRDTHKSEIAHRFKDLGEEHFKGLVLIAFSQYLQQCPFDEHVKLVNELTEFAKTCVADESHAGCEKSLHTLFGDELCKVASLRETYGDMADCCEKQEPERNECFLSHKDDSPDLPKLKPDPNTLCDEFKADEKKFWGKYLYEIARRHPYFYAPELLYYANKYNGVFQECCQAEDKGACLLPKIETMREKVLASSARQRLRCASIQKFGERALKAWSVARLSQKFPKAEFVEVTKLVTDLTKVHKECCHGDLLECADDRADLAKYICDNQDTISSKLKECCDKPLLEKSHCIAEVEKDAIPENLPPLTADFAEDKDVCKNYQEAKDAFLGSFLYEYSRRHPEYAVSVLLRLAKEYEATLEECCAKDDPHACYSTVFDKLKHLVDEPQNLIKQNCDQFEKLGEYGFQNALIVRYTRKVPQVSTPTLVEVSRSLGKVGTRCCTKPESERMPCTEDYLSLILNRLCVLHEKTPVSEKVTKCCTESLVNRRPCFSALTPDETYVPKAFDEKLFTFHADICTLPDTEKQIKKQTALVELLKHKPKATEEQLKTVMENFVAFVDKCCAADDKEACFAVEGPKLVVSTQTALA
A short description of experiment [2]: small-molecule microarray binders of probe aXIP, primary screen, biochemical, NeuroSMM set, 635/667 nm fluorescence (AID 1119).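 Also: probe is the protein aXip251-270 applied at 1 µg/mL to compound-printed slides; binding of probe to printed compounds measured as 667 nm fluorescence plus signal to noise.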 Particulars: higher = more signal, called active from +8 up or from −8 down.
A short description of experiment [3]: small-molecule binders of probe aNOTCH3, primary screen, biochemical, small-molecule microarray, 635/667 nm fluorescence (AID 1120).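 Also: probe is a biotin-tagged antibody raised against NOTCH3 rather than NOTCH3 protein; score merges spot fluorescence near 667 nm with spot signal to noise.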 To be noted: higher = more signal.
The nature of experiment [4]: small-molecule binders of probe aNOTCH2, primary screen, biochemical, small-molecule microarray, 635/667 nm fluorescence (AID 1121).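 Also: score merges feature fluorescence read at 667 nm with its signal to noise.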 To be noted: higher = more signal.
Experiment [5] has as its target Carbonic anhydrase 2 (Homo sapiens) (UniProt P00918). Kind of experiment: CAII small-molecule binders, profiling panel, biochemical, small-molecule microarray, Alexa647-labelled CAII (AID 1122). To be noted: CAII-A647 binding fluorescence, higher = more signal.
Experiment [6] in a line: COS7 lysate on small-molecule microarray, probe aHis, 635 nm (AID 1123).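 Also: z-score combines 667nm fluorescence intensity with signal-to-noise per printed compound spot.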 To be noted: COS7 cell lysate, fluorescence, higher = more signal.
Experiment [7] can be described thus: compound binding in COS7 lysate, probe aLAP1, primary screen, cell lysate, small-molecule microarray (AID 1124).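 Also: lysate comes from COS7 cells expressing LAP1 and is applied at 0.3 µg/mL; score merges spot fluorescence near 667 nm with signal-to-noise over triplicate slides.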 To be noted: probe aLAP1, fluorescence, higher = more signal.
In experiment [8] the test system is Sam68 (KHDRBS1). As to the kind of experiment: Sam68 small-molecule binders, primary screen, biochemical, small-molecule microarray, 635 nm fluorescence (AID 1125).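 Also: score merges 667 nm channel intensity with signal to noise over triplicate slides.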 Particulars: small-molecule microarray binding, higher = more signal.
Experiment [9] deals with Chordin-like protein 2 (CHRDL2). Kind of experiment: CHRDL2 small-molecule binders, primary screen, biochemical, small-molecule microarray, 635 nm fluorescence (AID 1126).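 Also: printed compound slides probed with Chrdl2 protein at 4 µg/mL for 1 h at 4 C; score merges 667 nm emission intensity with signal to noise over three replicate slides.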 To be noted: small-molecule microarray binding, fluorescence 635 nm; higher = more signal.
Experiment [10] addresses Concanavalin-A (Canavalia ensiformis) (UniProt P02866). Kind of experiment: ConA small-molecule binders, primary screen, artefact control for SMM control protein annotation, biochemical, small-molecule microarray, Alexa647 label, 635 nm (AID 1127).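 Also: z combines 667 nm emission intensity with signal-to-noise across three replicate slides.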 To be noted: ConA-A647 binding fluorescence, higher = more signal.
A short description of experiment [11]: anti-His antibody binders, primary screen, artefact control for SMM control protein annotation, biochemical, small-molecule microarray, 635 nm fluorescence (AID 1128).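 Also: score merges feature fluorescence with signal-to-noise for each printed compound spot.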 Particulars: anti-His Alexa647 antibody binding, higher = more signal.
Experiment [12] concerns Human papillomavirus type 1a E7 protein (residues 1-88). As to the kind of experiment: HPV1a E7 small-molecule binders, primary screen, biochemical, small-molecule microarray, residues 1-88, 635 nm (AID 1129). To be noted: small-molecule microarray binding, fluorescence 635 nm; higher = more signal.
Experiment [13] addresses Focal adhesion kinase 1 (Homo sapiens) (UniProt Q05397). Kind of experiment: small-molecule microarray binders of FAK, primary screen, biochemical, 635/667 nm fluorescence, BSA, DTT (AID 1130).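 Also: composite of spot emission at 667 nm and signal to noise over triplicate slides.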 To be noted: PTK2 binding, 635 nm fluorescence, higher = more signal.
The test system of experiment [14] is Fibrinogen (Alexa647-labelled). As to the kind of experiment: fibrinogen binders on compound microarrays, profiling panel, artefact control for SMM control-protein annotation, biochemical, small-molecule microarray, 635/667 nm fluorescence (AID 1131).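 Also: z-score merges 667 nm fluorescence with per-spot signal-to-noise over triplicate slides.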 Particulars: fibrinogen-A647 binding fluorescence, higher = more signal.
In experiment [15] the target is Follistatin (Homo sapiens) (UniProt P19883). As to the kind of experiment: follistatin binders on small-molecule microarrays, primary screen, biochemical, small-molecule microarray, 635/667 nm fluorescence (AID 1132). To be noted: FST binding, 635 nm fluorescence, higher = more signal.
Follistatin (Homo sapiens), sequence (P19883 whole entry, looked up): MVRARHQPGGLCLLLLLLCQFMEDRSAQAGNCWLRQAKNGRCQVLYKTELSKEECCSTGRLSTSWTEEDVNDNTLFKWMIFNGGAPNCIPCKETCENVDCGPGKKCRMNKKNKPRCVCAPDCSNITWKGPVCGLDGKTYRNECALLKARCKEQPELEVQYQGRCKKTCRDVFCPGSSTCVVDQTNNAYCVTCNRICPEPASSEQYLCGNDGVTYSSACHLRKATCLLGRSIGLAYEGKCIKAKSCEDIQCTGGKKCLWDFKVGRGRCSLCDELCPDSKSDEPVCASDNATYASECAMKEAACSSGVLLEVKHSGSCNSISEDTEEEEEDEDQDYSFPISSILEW
Experiment [16] deals with Fibroblast growth factor 2 (Homo sapiens) (UniProt P09038). As to the kind of experiment: FGF2 binders on small-molecule microarrays, primary screen, biochemical, small-molecule microarray, 635/667 nm fluorescence (AID 1133). To be noted: small-molecule microarray binding, FGF2, fluorescence 635/667; higher = more signal.
Fibroblast growth factor 2 (Homo sapiens), sequence (P09038 whole entry, looked up): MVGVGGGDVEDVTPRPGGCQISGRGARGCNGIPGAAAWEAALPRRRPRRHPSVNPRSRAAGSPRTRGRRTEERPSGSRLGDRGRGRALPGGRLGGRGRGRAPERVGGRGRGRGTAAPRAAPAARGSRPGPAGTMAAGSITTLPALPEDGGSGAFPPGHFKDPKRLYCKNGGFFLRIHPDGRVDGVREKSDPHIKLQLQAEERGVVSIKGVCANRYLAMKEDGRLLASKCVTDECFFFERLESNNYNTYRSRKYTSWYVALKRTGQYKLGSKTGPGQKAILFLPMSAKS
A short description of experiment [17]: mitochondrial membrane potential change in A549 cells, profiling panel, cell-based, JC-1 fluorescence, basal, 24 h, 100 nL (AID 1138).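 Also: A549 lung adenocarcinoma cells under basal conditions with no added stimulus; test concentration not given here.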 Particulars: higher = more signal.
Experiment [18] concerns Lefty1. As to the kind of experiment: Lefty1 binders on small-molecule microarrays, primary screen, biochemical, small-molecule microarray, 635/667 nm fluorescence (AID 1139). Particulars: small-molecule microarray binding, fluorescence 635/667; higher = more signal.
For experiment [19], the system named is wheat germ agglutinin (Triticum aestivum), Alexa647-labelled. As to the kind of experiment: wheat germ agglutinin binders on compound microarrays, profiling panel, artefact control for SMM control-protein annotation, biochemical, small-molecule microarray, 635/667 nm fluorescence (AID 1140).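 Also: score merges 667 nm feature emission with signal to noise over triplicate slides.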 To be noted: WGA-A647 binding, 635 nm fluorescence, higher = more signal.

Experiment [20] deals with Luciferin 4-monooxygenase (Photinus pyralis) (UniProt P08659). As to the kind of experiment: firefly luciferase enzyme inhibitors, primary screen, biochemical, luminescence, purified enzyme, 2006 set (AID 1141).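 Also: cell-free assay with purified firefly luciferase at 100 ng per well in PBS; test concentration not given here.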 To be noted: SteadyGlo luminescence, 30 min, higher = more signal, called active from +8 up or from −8 down.
Luciferin 4-monooxygenase (Photinus pyralis), sequence (P08659 whole entry, looked up): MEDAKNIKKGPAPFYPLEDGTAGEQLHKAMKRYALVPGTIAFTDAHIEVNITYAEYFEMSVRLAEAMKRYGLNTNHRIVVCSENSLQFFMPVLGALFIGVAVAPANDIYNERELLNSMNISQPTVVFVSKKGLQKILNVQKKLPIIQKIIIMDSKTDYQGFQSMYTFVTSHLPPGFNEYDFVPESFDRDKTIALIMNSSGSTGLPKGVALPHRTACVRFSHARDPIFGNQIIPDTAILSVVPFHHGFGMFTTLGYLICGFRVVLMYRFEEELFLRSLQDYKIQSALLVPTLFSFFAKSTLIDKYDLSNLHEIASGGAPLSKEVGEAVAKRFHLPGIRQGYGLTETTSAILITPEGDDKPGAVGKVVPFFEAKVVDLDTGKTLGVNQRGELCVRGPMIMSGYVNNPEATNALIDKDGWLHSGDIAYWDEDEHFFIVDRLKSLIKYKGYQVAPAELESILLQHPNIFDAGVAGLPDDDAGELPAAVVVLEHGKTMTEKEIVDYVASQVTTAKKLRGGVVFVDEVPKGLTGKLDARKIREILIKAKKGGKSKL

Molecules are shown by their SMILES. Calls of active or inactive are those of the source.

Concanavalin-A (Canavalia ensiformis), sequence (P02866 whole entry, looked up): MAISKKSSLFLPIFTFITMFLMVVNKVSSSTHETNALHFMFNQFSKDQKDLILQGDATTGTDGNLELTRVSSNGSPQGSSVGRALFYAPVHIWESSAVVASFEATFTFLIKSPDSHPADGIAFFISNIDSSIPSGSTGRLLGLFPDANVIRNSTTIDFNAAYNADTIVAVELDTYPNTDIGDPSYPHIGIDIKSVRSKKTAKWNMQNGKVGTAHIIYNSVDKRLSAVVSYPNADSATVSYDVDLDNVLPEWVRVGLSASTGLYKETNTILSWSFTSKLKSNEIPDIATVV
Focal adhesion kinase 1 (Homo sapiens), sequence (Q05397 whole entry, looked up): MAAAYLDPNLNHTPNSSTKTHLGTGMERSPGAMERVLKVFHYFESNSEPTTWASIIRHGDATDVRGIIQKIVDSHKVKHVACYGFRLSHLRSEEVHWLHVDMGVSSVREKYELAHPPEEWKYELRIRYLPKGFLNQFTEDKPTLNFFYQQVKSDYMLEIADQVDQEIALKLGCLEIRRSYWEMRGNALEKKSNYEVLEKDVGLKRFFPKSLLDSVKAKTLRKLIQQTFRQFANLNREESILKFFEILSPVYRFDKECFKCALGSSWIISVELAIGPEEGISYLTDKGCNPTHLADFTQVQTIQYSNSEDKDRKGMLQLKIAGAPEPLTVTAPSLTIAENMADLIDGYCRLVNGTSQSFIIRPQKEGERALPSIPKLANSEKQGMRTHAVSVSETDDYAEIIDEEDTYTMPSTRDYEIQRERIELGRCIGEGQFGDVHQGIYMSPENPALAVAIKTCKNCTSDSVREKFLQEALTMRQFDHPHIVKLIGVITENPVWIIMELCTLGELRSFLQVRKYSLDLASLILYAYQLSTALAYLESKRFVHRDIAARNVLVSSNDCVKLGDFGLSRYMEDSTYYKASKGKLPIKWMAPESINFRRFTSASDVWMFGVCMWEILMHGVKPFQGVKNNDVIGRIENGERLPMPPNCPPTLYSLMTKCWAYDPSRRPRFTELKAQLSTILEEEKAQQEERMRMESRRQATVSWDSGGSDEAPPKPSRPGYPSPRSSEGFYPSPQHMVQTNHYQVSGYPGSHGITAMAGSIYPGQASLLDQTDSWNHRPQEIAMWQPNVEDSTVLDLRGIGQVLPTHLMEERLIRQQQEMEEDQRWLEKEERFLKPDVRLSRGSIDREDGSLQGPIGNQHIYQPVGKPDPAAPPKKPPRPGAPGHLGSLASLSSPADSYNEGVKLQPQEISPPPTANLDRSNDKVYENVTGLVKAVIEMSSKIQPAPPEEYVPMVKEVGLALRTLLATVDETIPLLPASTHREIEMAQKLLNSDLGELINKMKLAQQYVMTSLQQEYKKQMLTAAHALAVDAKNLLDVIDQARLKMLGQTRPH

`CC(C)N1C(=O)[C@@]2(Cc3ccccc31)c1ccccc1C(=O)N(Cc1ccccc1Cl)[C@H]2c1ccc(CO)cc1`: the composite z-score is -0.594 in [1]; -0.321 in experiment [3]; -0.152 in experiment [4]; -0.154 in experiment [5]; -0.472 in [6]; -0.289 in experiment [7]. In addition, the composite z-score was -0.162 in experiment [8]; -0.465 in experiment [9]; 0.0302 in experiment [10]; -0.145 in experiment [11]; -1.3 in experiment [12]; -0.236 in [13]. For the same molecule, the composite z-score is -2.02 in [14]; -1.17 in [15]; -0.468 in experiment [16]; -0.391 in experiment [18]; -0.0789 in experiment [19]. Also, the composite Z-score in experiment [2] was 0.203 (inactive). The z-score in [17] was -0.176; in experiment [20] it was 0.847 (inactive).

For the molecule `COc1ccc(CCNC(=O)[C@@]2(C)c3ccccc3C(=O)N(C(C)C)[C@H]2c2ccc(CO)cc2)cc1`, the composite z-score in experiment [1] is 0.252; in experiment [3], -0.0074; in [4], -0.151; in experiment [5], 0.578; in experiment [6], 0.216; in [7] it was 0.591. Further, the composite z-score in experiment [8] is -0.38; in experiment [9], 0.397; in experiment [10] it was 0.613; in [11], 1.63; in experiment [12], 1.19; in experiment [13], -0.0743. In addition, the composite z-score in experiment [14] stood at 0.0931; in experiment [15] it was 0.674; in [16] it was 0.493; in [18], 0.826; in experiment [19], 0.544. Moreover, in [2], the composite Z-score was 0.768 (inactive). Besides, the z-score in [17] was 0.537; in [20] it was -1.19 (inactive).

On to `O=C1C2C=CC(C(O)Cc3ccccc3)N(n3cnnc3)C2C(=O)N1Cc1ccccc1` (stereo not given), for which the composite z-score in [1] came out at 1.03; in experiment [3], 0.206; in experiment [4], 0.0248; in experiment [5], 0.449; in experiment [6], 1.14; in experiment [7] it was 0.75. Moreover, the composite z-score in experiment [8] is 0.646; in experiment [9], -0.748; in [10], 0.779; in experiment [11], 1.38; in [12], 0.396; in experiment [13], -0.249. Moreover, the composite z-score in experiment [14] is 0.573; in [15] it was -0.185; in experiment [16], -0.279; in experiment [18] it was -0.648; in [19], 1.31. The composite Z-score in experiment [2] was -0.188 (inactive). Moreover, the z-score in experiment [17] was -1.48; in experiment [20], 0.921 (inactive).

As for `CCOC(=O)[C@H]1C/C=C/C[C@H](C(=O)OCC)C(=O)O[C@H]2[C@@H](OC)O[C@H](CO)[C@@H](OC(=O)c3c(OC)cccc3OC)[C@@H]2OC1=O`, the composite z-score in experiment [1] is 0.0961; in experiment [3], 0.275; in [4] it was -0.108; in [5], 0.512; in [6] it was 1.66; in [7], 0.47. The composite z-score was 1.26 in [8]; 0.83 in experiment [9]; 0.932 in experiment [10]; 0.0181 in experiment [11]; 1.12 in experiment [12]; 0.523 in experiment [13]. Besides, the composite z-score stood at 0.661 in experiment [14]; 0.706 in [15]; 0.418 in experiment [16]; 0.639 in experiment [18]; 0.0697 in [19]. The composite Z-score in experiment [2] was 0.338 (inactive). Moreover, the figures for the z-score in experiment [17] and in experiment [20] were -0.927 and -0.335 (inactive), respectively.

On to `O=C1NC(=O)C2C1C=CC(C(O)c1cc(C(F)(F)F)cc(C(F)(F)F)c1)N2Nc1ccccn1` (stereo not given), for which the composite z-score in experiment [1] is 0.0063; in experiment [3], -0.0972; in [4] it was -0.0486; in experiment [5], 0.673; in [6], 2.15; in experiment [7], 0.536. The composite z-score is 0.079 in experiment [8]; 0.673 in [9]; 0.297 in experiment [10]; 0.191 in experiment [11]; 0.289 in [12]; 0.187 in [13]. In addition, the composite z-score in [14] amounted to 0.604; in experiment [15] it was 0.89; in experiment [16], 0.047; in experiment [18], 0.187; in [19], 0.574. Moreover, in experiment [2], the composite Z-score was 0.416 (inactive). Besides, the z-score in experiment [17] is 0.456; in experiment [20], 0.0198 (inactive).

Take `O=C1O[C@H](c2ccccc2)[C@H](c2ccccc2)N2[C@H]1[C@@H](C(=O)N1CCCCCCC1)[C@]1(C(=O)Nc3ccc(C#CCCO)cc31)[C@H]2c1ccccc1OCCO`: the composite z-score in [1] is 0.536; in experiment [3], 2.31; in [4], 1.14; in [5], 1.12; in experiment [6], 5.54; in [7], 1.3. Also, the composite z-score was found to be 1.35 in experiment [8]; 1.7 in [9]; 1.21 in experiment [10]; 3.55 in experiment [11]; 1.36 in experiment [12]; 5.56 in experiment [13]. For the same molecule, the composite z-score stood at 1.02 in experiment [14]; 1.58 in experiment [15]; 1.16 in experiment [16]; 1.93 in experiment [18]; 1.64 in experiment [19]. Moreover, the composite Z-score in experiment [2] was 10.7 (active). The z-score is 0.372 in [17] and -1.35 (inactive) in [20].
